Results as given in the supplement of paper PMC6763611.

Test system: Plasmodium falciparum NF54
Assay: growth inhibition relative to untreated control; higher = more inhibition
Conditions: 72 h
How it was run: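 In dark 96-well half-area plates, each well held 100 μL of P. falciparum NF54 ring-stage culture at 1% parasitemia and 1% hematocrit. The cultures received a single test-compound dose of 5 μM or 1 μM and were kept at 37 °C for 72 h, in minimal RPMI either plain or enriched with folate (2.2 μM), pABA (7.3 μM), pHBA (7.3 μM), tyrosine (111 μM), phenylalanine (90 μM) and tryptophan. SYBR Green staining gave growth inhibition, expressed against untreated wells, with uninfected erythrocytes serving as the background.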

[1] = 1 µM, MM + chorismate end-products (CM screening medium)
[2] = 5 µM, MM + chorismate end-products (CM screening medium)

Structure (SMILES) | growth inhibition [1] | growth inhibition (1 µM, minimal medium (MM)) | growth inhibition [2] | growth inhibition (5 µM, minimal medium (MM))
c1ccc(Oc2ccc(-c3cc(C4CCOCC4)[nH]n3)cc2)cc1 | 1.03% | < 0% | < 0% | < 0%
CC(C)(C)n1nc(Cc2ccc(F)c(Cl)c2)c2c(N)ncnc21 | 5.37% | < 0% | 54.9% | 1.6%
CCOc1ccc(-c2nc(CNCCc3ccc(F)cc3)cs2)cc1 | 2.22% | 38.5% | 28.1% | 27.2%
COc1ccc(N(CCc2cccc(C)n2)C(C)=O)cc1 | 16.2% | < 0% | < 0% | < 0%
CC(=O)N1CCc2cc3nc(C)cc(C)c3cc21 | 13.3% | < 0% | 38.1% | < 0%
COc1ccccc1OCCCCn1c(C2CC2)nc2ccccc21 | 37% | 21.3% | 74.9% | 50.7%
Cc1cc(NCCc2ccccc2)nc(NC(=N)Nc2ccc(Cl)cc2)n1 | 97.8% | 97.7% | 86.2% | 93.7%
Nc1ncnc2[nH]nc(Cc3cccc4ccccc34)c12 | 12.3% | 22.2% | < 0% | < 0%
Cc1cc(Cl)ccc1NC(=O)CCc1ccc(S(=O)(=O)NCC(C)C)cc1 | 23% | < 0% | 6.82% | < 0%
CN1CCN(c2cc(-c3ccc(F)cc3)nc(-c3ccncc3)n2)CC1 | 79.9% | 95.3% | 92.9% | 96.5%
CCCS(=O)(=O)N1CCC(CO)(Cc2ccccc2C(F)(F)F)CC1 | 46.8% | 69.6% | 99.7% | 87.9%
CCOc1ccc(-c2nc(NC(=O)CS(=O)(=O)c3ccccc3)sc2C)cc1 | 96.4% | 95.3% | 95.3% | 92.6%
COc1ccc(C(=N)N)cc1-c1cn(-c2ccc(C(=N)N)cc2)nn1 | 65.6% | 53.6% | 47.8% | 39.2%
